From PubChem
Hits are enriched below; roughly 1.3% of the tested compounds scored in any of these assays.
TRPV1 potentiator: potentiators of human vanilloid receptor 1 (TRPV1) | Q8NER1 | potentiation, % at 8.33 µM | TRPV1-expressing cells, Fluo-8 calcium influx, capsaicin EC20 potentiation | 0.02% of 320,000 active; in the data active means potentiation above about 80%; inconclusive means between about 30% and that limit
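Fluo-8 calcium influx in TRPV1-expressing cells, kinetic read (ex 480/em 520 nm). Compound added and read 3 min for agonist activity, followed by capsaicin at EC20 final and 2 min further read for enhancement.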
TRPV1 agonist: human TRPV1 agonism. TRPV1-expressing cells, Fluo-8 calcium influx, agonist mode. activation, % at 8.33 µM. 0.19% of 320,000 active; in the data active means activation above about 80%; inconclusive means between about 30% and that limit
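Fluo-8 calcium influx in TRPV1-expressing cells, kinetic read (ex 480/em 520 nm). Compound added and read 3 min for agonist activity, followed by capsaicin at EC20 final and 2 min further read for enhancement.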
KCNH2 3.1 inh: KCNH2 3.1 (human) potassium channel inhibition; AID 720553; 0.95% of 340,000 active; activity change, % (tested at about 1.8 µM); U2OS KCNH2 3.1, thallium flux FluxOr; stronger effect = lower value;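 active means maximum activity change below -70%; inconclusive means maximum activity change from -70% to -50%; inactive means maximum activity change above -50%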;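 further: thallium influx rate constant from kinetic fluorescence after stimulation buffer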
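Channel expression came from 3.1 mutant virus (1.77 x 10^8 /mL) applied to suspended U2OS cells for 4 h. Flux was tracked with FluxOr dye plus Red40 quencher, and kinetic rate constants normalized to controls.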
hERG WT inh: KCNH2 (human, wildtype) channel inhibition; Q12809; U2OS, BacMam KCNH2, thallium flux FluxOr; stronger effect = lower value; activity change, % at 1.84 µM; 0.37% of 340,000 active;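 active means maximum activity change below -70%; inconclusive means maximum activity change between -70% and -50%; inactive means maximum activity change above -50%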
Target sequence (Q12809 whole entry, looked up): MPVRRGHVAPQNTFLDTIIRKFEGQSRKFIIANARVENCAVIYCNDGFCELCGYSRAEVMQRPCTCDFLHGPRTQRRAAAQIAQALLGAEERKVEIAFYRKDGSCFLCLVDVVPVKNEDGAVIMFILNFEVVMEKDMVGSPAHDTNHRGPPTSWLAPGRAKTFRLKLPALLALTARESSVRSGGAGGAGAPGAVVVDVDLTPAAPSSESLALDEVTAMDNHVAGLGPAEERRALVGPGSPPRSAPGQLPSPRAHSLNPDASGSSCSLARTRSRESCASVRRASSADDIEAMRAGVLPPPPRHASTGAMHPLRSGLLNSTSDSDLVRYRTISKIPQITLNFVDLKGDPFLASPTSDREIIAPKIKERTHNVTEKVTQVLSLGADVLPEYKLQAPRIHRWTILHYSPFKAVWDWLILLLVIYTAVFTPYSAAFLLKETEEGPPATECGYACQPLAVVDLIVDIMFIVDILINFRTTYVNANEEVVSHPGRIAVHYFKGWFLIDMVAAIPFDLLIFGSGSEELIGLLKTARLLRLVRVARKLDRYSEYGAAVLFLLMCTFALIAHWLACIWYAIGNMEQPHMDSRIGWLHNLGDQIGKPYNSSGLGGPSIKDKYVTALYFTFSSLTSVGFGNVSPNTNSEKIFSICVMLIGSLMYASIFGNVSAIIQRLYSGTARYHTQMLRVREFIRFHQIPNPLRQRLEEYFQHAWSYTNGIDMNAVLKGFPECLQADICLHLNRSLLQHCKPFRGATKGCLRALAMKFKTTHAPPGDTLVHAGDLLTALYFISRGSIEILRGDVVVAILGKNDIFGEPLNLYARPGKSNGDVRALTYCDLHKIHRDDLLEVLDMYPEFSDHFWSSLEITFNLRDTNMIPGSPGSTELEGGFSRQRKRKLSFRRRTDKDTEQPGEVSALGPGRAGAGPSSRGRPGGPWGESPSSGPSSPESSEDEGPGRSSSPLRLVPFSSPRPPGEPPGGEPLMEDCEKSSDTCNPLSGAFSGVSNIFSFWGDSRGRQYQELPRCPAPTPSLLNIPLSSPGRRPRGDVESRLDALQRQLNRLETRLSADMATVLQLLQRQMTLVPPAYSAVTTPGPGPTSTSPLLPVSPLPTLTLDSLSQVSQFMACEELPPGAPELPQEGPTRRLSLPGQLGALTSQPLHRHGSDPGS
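U2OS cells transduced with wild-type KCNH2 virus are loaded with FluxOr dye for 45 min, and thallium flux is measured in kinetic reads before and after stimulation buffer. Rate constants are normalized to DMSO controls.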
Hits are given with their value.

CCOc1ccc(/C=N/NC(=O)c2[nH]ncc2Br)c(O)c1 was read as TRPV1 potentiator inactive, TRPV1 agonist inactive, KCNH2 3.1 inh -77.1 and hERG WT inh inactive.
Screening CCOc1ccc(NCc2cccn2-c2nnc(N3CCC(C(=O)NCCCN4C(C)CCCC4C)CC3)s2)cc1 (stereo unspecified) returned TRPV1 potentiator inactive, TRPV1 agonist inactive, KCNH2 3.1 inh inactive and hERG WT inh -228.
`S=C(NCCc1ccccc1)N1CCN(C2CCCCC2)CC1` gave TRPV1 potentiator inactive, TRPV1 agonist inactive, KCNH2 3.1 inh -93 and hERG WT inh inactive.
O=c1nc(-c2ccccc2)cc(C(F)(F)F)[nH]1 was read as TRPV1 potentiator inactive, TRPV1 agonist inactive, KCNH2 3.1 inh inactive and hERG WT inh inactive.
`COc1ccc(N2CCN(C(=O)c3cc(=O)c4ccc(C)cc4o3)CC2)cc1` gave TRPV1 potentiator inactive, TRPV1 agonist inactive, KCNH2 3.1 inh inactive and hERG WT inh inactive.
`c1ccc(CN2CCc3[nH]c4ccccc4c3C2)cc1` gave KCNH2 3.1 inh inactive and hERG WT inh inactive.
`CC(=O)Nc1ccc(S(=O)(=O)Nc2cccc(-c3cn4c(n3)SCC4)c2)cc1` gave TRPV1 potentiator inconclusive, TRPV1 agonist inactive, KCNH2 3.1 inh inactive and hERG WT inh inactive.
CN(C)CCCNC(=O)/C(=C/c1ccc(-c2ccc([N+](=O)[O-])cc2)o1)NC(=O)c1ccccc1 was read as TRPV1 potentiator inactive, TRPV1 agonist inactive, KCNH2 3.1 inh -99 and hERG WT inh inconclusive.
`Cc1c(C(=O)N2CCN(CCc3ccccn3)CC2)oc2ccc(Cl)cc12` gave TRPV1 potentiator inactive, TRPV1 agonist inactive, KCNH2 3.1 inh -103 and hERG WT inh inactive.
Screening COc1ccc(C2=NOC(Cn3nc(C(=O)NCc4cccc(C(F)(F)F)c4)cc3-c3ccccc3)C2)cc1 (stereo unspecified) returned TRPV1 potentiator inconclusive, TRPV1 agonist inactive, KCNH2 3.1 inh -74 and hERG WT inh inactive.
COc1ccc(C(=O)N/N=C/c2ccc(OC)c(OS(=O)(=O)c3ccccc3)c2)cc1 was read as TRPV1 potentiator inactive, TRPV1 agonist inactive, KCNH2 3.1 inh -195 and hERG WT inh -151.
`Cc1ccc2nc(NC(=O)Cn3nc(C)c([N+](=O)[O-])c3C)sc2c1` gave TRPV1 potentiator inactive, TRPV1 agonist inactive, KCNH2 3.1 inh -94.2 and hERG WT inh inactive.
`CN(C)S(=O)(=O)c1ccc(N2CCCC2)c(C(=O)N2CCN(c3ccc([N+](=O)[O-])cc3)CC2)c1` gave TRPV1 potentiator inactive, TRPV1 agonist inactive, KCNH2 3.1 inh -116 and hERG WT inh -83.
For O=C(Nc1ccc(Cl)cc1)c1nc[nH]c1C(=O)Nc1ccccc1F the results were KCNH2 3.1 inh inactive and hERG WT inh inactive.
`Cc1cccc(N2CCN(C(=O)CCS(=O)(=O)c3ccc(Br)cc3)CC2C)c1` (stereo unspecified) gave TRPV1 potentiator inactive, TRPV1 agonist inactive, KCNH2 3.1 inh inactive and hERG WT inh inactive.
For CCOC(=O)n1cnc2nc(N)nc(SC)c21 the results were KCNH2 3.1 inh inactive and hERG WT inh inactive.
COc1ccc(Nc2nc(NCc3ccco3)nc(N/N=C/c3ccccc3F)n2)cc1 was read as TRPV1 potentiator inactive, TRPV1 agonist inconclusive, KCNH2 3.1 inh -96.6 and hERG WT inh inactive.
Cc1ccc(-n2ncc3c(=O)n(CC(=O)Nc4cccc(Cl)c4)cnc32)cc1C was read as TRPV1 potentiator inconclusive, TRPV1 agonist inactive, KCNH2 3.1 inh -83 and hERG WT inh inactive.
For CSc1cc(C)c(OCC(=O)Nc2c(C)nn(C)c2C)c(C)c1 the results were TRPV1 potentiator inactive, TRPV1 agonist inconclusive, KCNH2 3.1 inh inactive and hERG WT inh inactive.
CCCC[C@@H]1CCCO[C@@](C(=O)NCc2ccc(C)o2)(C(F)(F)F)C1 was read as KCNH2 3.1 inh inactive and hERG WT inh inactive.
For CCOc1ccc(CN(C)CC(=O)Nc2ccccc2C(=O)NC2CC2)cc1 the results were TRPV1 potentiator inactive, TRPV1 agonist inactive, KCNH2 3.1 inh inactive and hERG WT inh inactive.
Screening COc1ccc(C2=NOC(Cn3nc(C(=O)NCc4ccc(C)cc4)cc3-c3ccccc3)C2)cc1 (stereo unspecified) returned TRPV1 potentiator inactive, TRPV1 agonist inactive, KCNH2 3.1 inh inactive and hERG WT inh inactive.
CCCCNC(=O)N1CCN(c2ccnc3cc(Cl)ccc23)CC1 was read as TRPV1 potentiator inactive, TRPV1 agonist inconclusive, KCNH2 3.1 inh inconclusive and hERG WT inh inactive.
C[C@H]1CN=C(Nc2ccccc2)N1CCCC1CCCCC1 was read as TRPV1 potentiator inactive, TRPV1 agonist inactive, KCNH2 3.1 inh inactive and hERG WT inh inactive.
For COc1ccc(CNC(=O)COc2cc3c(c4oc(=O)cc(C)c24)CCC(C)(C)O3)cc1OC the results were TRPV1 potentiator inactive, TRPV1 agonist 80.7, KCNH2 3.1 inh inactive and hERG WT inh inactive.
`COc1cccc(N2CCN(C(=O)c3oc4ccccc4c3NC(=O)Cc3ccc(OC)c(OC)c3)CC2)c1` gave TRPV1 potentiator inactive, TRPV1 agonist inactive, KCNH2 3.1 inh inactive and hERG WT inh inactive.
`Cc1cccn2c(=O)nc(SCC(=O)NCc3ccc(F)cc3)nc12` gave TRPV1 potentiator inactive, TRPV1 agonist inactive, KCNH2 3.1 inh inactive and hERG WT inh inactive.
`Clc1ccc(/C(Cc2nc3ccccc3[nH]2)=N\Nc2ccccc2)cc1` gave TRPV1 potentiator inactive, TRPV1 agonist inactive, KCNH2 3.1 inh -102 and hERG WT inh inactive.
Nn1c(Cc2ccccc2)nc2cc(Cl)ccc2c1=O was read as TRPV1 potentiator 95, TRPV1 agonist inactive, KCNH2 3.1 inh inactive and hERG WT inh inactive.
`O=C(c1ccccc1)c1ccc(OCC(O)CN2CCN(Cc3ccccc3)CC2)cc1` (stereo unspecified) gave TRPV1 potentiator inactive, TRPV1 agonist inactive, KCNH2 3.1 inh -85 and hERG WT inh inactive.
Screening COc1ccc(CCCNC(=O)C2CCC(=O)N(CC3CCCCC3)C2)cc1 (stereo unspecified) returned TRPV1 potentiator inactive, TRPV1 agonist inactive, KCNH2 3.1 inh -168.4 and hERG WT inh -173.3.
Screening CCOc1ccc(CN2CCN(Cc3[nH]c4ccc(OC)cc4c3C)CC2CCO)cc1 (stereo unspecified) returned TRPV1 potentiator inactive, TRPV1 agonist inactive, KCNH2 3.1 inh -107 and hERG WT inh -73.
Screening O=C(CCN1C(=O)[C@@H]2Cc3ccccc3CN2C1=O)N[C@H](Cc1ccccc1)C(=O)O returned TRPV1 potentiator inactive, TRPV1 agonist inactive, KCNH2 3.1 inh inactive and hERG WT inh inactive.
CCN(CC)C(=O)C1=C(C)N(Cc2ccc(OC)cc2)C(=O)C(CC(=O)NCc2cccc3ccccc23)C1 (stereo unspecified) was read as KCNH2 3.1 inh inactive and hERG WT inh inactive.
COC(=O)Cc1ccc(NC(=O)c2ccc(C(C)(C)C)cc2)cc1 was read as TRPV1 potentiator inactive, TRPV1 agonist 81, KCNH2 3.1 inh inactive and hERG WT inh inactive.
O=C(c1ccc(F)cc1)C1CCN(CCn2c(=S)[nH]c3ccccc3c2=O)CC1 was read as TRPV1 potentiator inactive and TRPV1 agonist inactive.
For O=C1C=C(c2cc(F)ccc2F)C[C@@H](c2ccc(F)cc2)C1 the results were TRPV1 potentiator inactive, TRPV1 agonist inconclusive, KCNH2 3.1 inh inactive and hERG WT inh inactive.
